Results taken from the supplement of paper PMC10037445.
The full ranking holds about 2,900 compounds; the median of “NF-kB SEAP reporter activity, fold change vs agonist alone” is about 0.99, and the highest 2% start at about 2.6. This is one part of a sample in which the highest values are shown more often than they occur.

Key:
[1] = system: RAW-Dual; assay: NF-kB SEAP reporter activity, fold change vs agonist alone; higher = enhanced NF-kB activity
How it was run: (§1)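 After 50 nL of library stock was delivered by pin tool to RAW-Dual macrophages (50,000 cells/well, DMEM, 384-well plates), a PRR agonist was added 1 h later and the plates were kept at 37 °C, 5% CO2. Twenty hours later, IRF was read from supernatant by QuantiLuc luminescence and NF-κB by QuantiBlue absorbance at 620 nm. Reporter activity is stated as fold change over agonist-alone wells. Wells with IncuCyte confluency under 70% of agonist controls in both mask sets were counted as cytotoxic.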

[2] = system: RAW-Dual; assay: NF-kB SEAP reporter activity, fold change vs agonist alone; cytotoxicity flag (confluency mask): cytotoxic (confluency <70% of control); higher = enhanced NF-kB activity
How it was run: as §1

[3] = system: RAW-Dual; assay: NF-kB SEAP reporter activity, fold change vs agonist alone; cytotoxicity flag (confluency mask): not cytotoxic; higher = enhanced NF-kB activity
How it was run: as §1

[4] = library stock concentration (final ~1000-fold dilution): 10 mM, cytotoxicity flag (confluency mask): cytotoxic (confluency <70% of control), agonist: Imiquimod (TLR7) […]
[5] = library stock concentration (final ~1000-fold dilution): 10 mM, cytotoxicity flag (confluency mask): cytotoxic (confluency <70% of control), agonist: MPLA (TLR4) […]
[6] = agonist: ODN 1826 (TLR9) 0.5 ug/mL
[7] = agonist: Pam2CSK4 (TLR2/6) 0.1 ug/mL
[8] = agonist: Pam3CSK4 (TLR2/1) 0.1 ug/mL
[9] = library stock concentration (final ~1000-fold dilution): 10 mM water, cytotoxicity flag (confluency mask): not cytotoxic, agonist: MPLA (TLR4) […]
[10] = library stock concentration (final ~1000-fold dilution): 10 mM, cytotoxicity flag (confluency mask): not cytotoxic, agonist: Imiquimod (TLR7) […]
[11] = library stock concentration (final ~1000-fold dilution): 10 mM, cytotoxicity flag (confluency mask): not cytotoxic, agonist: MPLA (TLR4) […]
[12] = library stock concentration (final ~1000-fold dilution): 2 mM, cytotoxicity flag (confluency mask): not cytotoxic, agonist: Imiquimod (TLR7) […]
[13] = library stock concentration (final ~1000-fold dilution): 2 mM, cytotoxicity flag (confluency mask): not cytotoxic, agonist: MPLA (TLR4) […]

## Cl.OCCNCc1ccc(OCc2ccc(F)cc2)c(OCc2ccc(F)cc2)c1
[1]; [4]
  NF-kB SEAP reporter activity: 1.41
[1]; [5]
  NF-kB SEAP reporter activity: 1.5

## Cl.OCCNCc1ccc(OCc2ccc(F)cc2)c(OCc2ccc(F)cc2)c1 (library stock concentration (final ~1000-fold dilution): 10 mM)
[2]; agonist: LPS (TLR4) 0.1 ug/mL
  NF-kB SEAP reporter activity: 0.702
[2]; [6]
  NF-kB SEAP reporter activity: 0.629
[2]; [7]
  NF-kB SEAP reporter activity: 0.301
[2]; [8]
  NF-kB SEAP reporter activity: 0.354

## Cl.N=C(N)NCCCCC(N)C(=O)O (stereo unspecified) (library stock concentration (final ~1000-fold dilution): 10 mM water)
[3]; agonist: LPS (TLR4) 0.1 ug/mL
  NF-kB SEAP reporter activity: 1.17
[3]; [6]
  NF-kB SEAP reporter activity: 1.12
[3]; [7]
  NF-kB SEAP reporter activity: 1.21
[3]; [8]
  NF-kB SEAP reporter activity: 0.923

## Cl.N=C(N)NCCCCC(N)C(=O)O (stereo unspecified)
[1]; [9]
  NF-kB SEAP reporter activity: 1.08

## CCCCNc1ncc2c(-c3ccc(CN4CCN(C)CC4)cc3)cn(C3CCC(O)CC3)c2n1.Cl (stereo unspecified) (library stock concentration (final ~1000-fold dilution): 10 mM)
[2]; agonist: LPS (TLR4) 0.1 ug/mL
  NF-kB SEAP reporter activity: 0.236
[2]; [6]
  NF-kB SEAP reporter activity: 0.351
[2]; [7]
  NF-kB SEAP reporter activity: 0.128
[2]; [8]
  NF-kB SEAP reporter activity: 0.192

## CCCCNc1ncc2c(-c3ccc(CN4CCN(C)CC4)cc3)cn(C3CCC(O)CC3)c2n1.Cl (stereo unspecified)
[1]; [4]
  NF-kB SEAP reporter activity: 0.547
[1]; [5]
  NF-kB SEAP reporter activity: 0.322

## CCn1cc(-c2ccnc3[nH]c(-c4cccc(CN(C)C)c4)cc23)c(-c2ccc(NC(=O)N(C)C)cc2)n1
[1]; [10]
  NF-kB SEAP reporter activity: 3.13
[1]; [11]
  NF-kB SEAP reporter activity: 2.67

## CN(C)C(=O)Nc1cccc(-c2ccc(N(C)C)cc2)c1
[1]; [10]
  NF-kB SEAP reporter activity: 0.998
[1]; [11]
  NF-kB SEAP reporter activity: 0.985

## CCn1cc(-c2ccnc3[nH]c(-c4cccc(CN(C)C)c4)cc23)c(-c2ccc(NC(=O)N(C)C)cc2)n1 (library stock concentration (final ~1000-fold dilution): 10 mM)
[3]; agonist: LPS (TLR4) 0.1 ug/mL
  NF-kB SEAP reporter activity: 6.43
[3]; [6]
  NF-kB SEAP reporter activity: 0.432
[3]; [7]
  NF-kB SEAP reporter activity: 1.83
[3]; [8]
  NF-kB SEAP reporter activity: 3.76

## CN(C)C(=O)Nc1cccc(-c2ccc(N(C)C)cc2)c1 (library stock concentration (final ~1000-fold dilution): 10 mM)
[3]; agonist: LPS (TLR4) 0.1 ug/mL
  NF-kB SEAP reporter activity: 1.52
[3]; [6]
  NF-kB SEAP reporter activity: 1.08
[3]; [7]
  NF-kB SEAP reporter activity: 0.914
[3]; [8]
  NF-kB SEAP reporter activity: 1.01

## CS(=O)(=O)O.O=C(Nc1cccc(Cl)c1)Nc1ncc(CCNc2ncnc3ccsc23)s1 (library stock concentration (final ~1000-fold dilution): 10 mM)
[2]; agonist: LPS (TLR4) 0.1 ug/mL
  NF-kB SEAP reporter activity: 1
[2]; [6]
  NF-kB SEAP reporter activity: 0.54
[2]; [7]
  NF-kB SEAP reporter activity: 0.153
[2]; [8]
  NF-kB SEAP reporter activity: 0.292

## CS(=O)(=O)O.O=C(Nc1cccc(Cl)c1)Nc1ncc(CCNc2ncnc3ccsc23)s1
[1]; [4]
  NF-kB SEAP reporter activity: 0.503
[1]; [5]
  NF-kB SEAP reporter activity: 0.512

## CCCCCCOc1cc(C)c(O)c(C)c1C (library stock concentration (final ~1000-fold dilution): 10 mM)
[2]; agonist: LPS (TLR4) 0.1 ug/mL
  NF-kB SEAP reporter activity: 0.406
[2]; [6]
  NF-kB SEAP reporter activity: 0.234
[2]; [7]
  NF-kB SEAP reporter activity: 0.154
[2]; [8]
  NF-kB SEAP reporter activity: 0.209

## CCCCCCOc1cc(C)c(O)c(C)c1C
[1]; [4]
  NF-kB SEAP reporter activity: 0.313
[1]; [5]
  NF-kB SEAP reporter activity: 1.36

## O=C(NC(C1CC1)C(F)(F)F)c1cc(-c2cnn3cc(-c4ccc(F)cc4)cnc23)cs1 (stereo unspecified)
[1]; [10]
  NF-kB SEAP reporter activity: 1.28
[1]; [11]
  NF-kB SEAP reporter activity: 1.98

## c1cc(-c2cnn3cc(-c4ccc(OCCN5CCCCC5)cc4)cnc23)ccn1
[1]; [12]
  NF-kB SEAP reporter activity: 0.841
[1]; [13]
  NF-kB SEAP reporter activity: 1.08

## Cl.Cl.c1cc(-c2cnn3cc(-c4ccc(OCCN5CCCCC5)cc4)cnc23)ccn1 (library stock concentration (final ~1000-fold dilution): 10 mM water)
[3]; agonist: LPS (TLR4) 0.1 ug/mL
  NF-kB SEAP reporter activity: 1.69
[3]; [6]
  NF-kB SEAP reporter activity: 0.252
[3]; [7]
  NF-kB SEAP reporter activity: 1.44
[3]; [8]
  NF-kB SEAP reporter activity: 1.92

## c1cc(-c2cnn3cc(-c4ccc(OCCN5CCCCC5)cc4)cnc23)ccn1 (library stock concentration (final ~1000-fold dilution): 2 mM)
[3]; agonist: LPS (TLR4) 0.1 ug/mL
  NF-kB SEAP reporter activity: 1.38
[3]; [6]
  NF-kB SEAP reporter activity: 0.365
[3]; [7]
  NF-kB SEAP reporter activity: 1.32
[3]; [8]
  NF-kB SEAP reporter activity: 1.28

## O=C(NC(C1CC1)C(F)(F)F)c1cc(-c2cnn3cc(-c4ccc(F)cc4)cnc23)cs1 (stereo unspecified) (library stock concentration (final ~1000-fold dilution): 10 mM)
[3]; agonist: LPS (TLR4) 0.1 ug/mL
  NF-kB SEAP reporter activity: 2.68
[3]; [6]
  NF-kB SEAP reporter activity: 1.73
[3]; [7]
  NF-kB SEAP reporter activity: 2.46
[3]; [8]
  NF-kB SEAP reporter activity: 3.14

## Cl.Cl.c1cc(-c2cnn3cc(-c4ccc(OCCN5CCCCC5)cc4)cnc23)ccn1
[1]; library stock concentration (final ~1000-fold dilution): 10 mM water, cytotoxicity flag (confluency mask): not cytotoxic, agonist: Imiquimod (TLR7) […]
  NF-kB SEAP reporter activity: 0.944
[1]; [9]
  NF-kB SEAP reporter activity: 1.2

## CCC(=C(c1ccccc1)c1ccc(OCCN(C)C)cc1)c1ccccc1
[1]; [4]
  NF-kB SEAP reporter activity: 1.53
[1]; [5]
  NF-kB SEAP reporter activity: 1.52

## CCC(=C(c1ccccc1)c1ccc(OCCN(C)C)cc1)c1ccccc1 (library stock concentration (final ~1000-fold dilution): 10 mM)
[2]; agonist: LPS (TLR4) 0.1 ug/mL
  NF-kB SEAP reporter activity: 0.687
[2]; [6]
  NF-kB SEAP reporter activity: 0.447
[2]; [7]
  NF-kB SEAP reporter activity: 0.398
[2]; [8]
  NF-kB SEAP reporter activity: 0.525

## Cc1ccccc1C(OCCN(C)C)c1ccccc1.Cl (stereo unspecified) (library stock concentration (final ~1000-fold dilution): 10 mM)
[3]; agonist: LPS (TLR4) 0.1 ug/mL
  NF-kB SEAP reporter activity: 1.29
[3]; [6]
  NF-kB SEAP reporter activity: 0.935
[3]; [7]
  NF-kB SEAP reporter activity: 0.934
[3]; [8]
  NF-kB SEAP reporter activity: 0.932

## Cc1ccccc1C(OCCN(C)C)c1ccccc1.Cl (stereo unspecified)
[1]; [10]
  NF-kB SEAP reporter activity: 1.38
[1]; [11]
  NF-kB SEAP reporter activity: 1.13

## CNc1ncc2cc(-c3cc(NC(=O)NCCC(C)(C)C)c(F)cc3C)c(C)nc2n1
[1]; [12]
  NF-kB SEAP reporter activity: 0.497
[1]; [13]
  NF-kB SEAP reporter activity: 0.918

## CNc1ncc2cc(-c3cc(NC(=O)NCCC(C)(C)C)c(F)cc3C)c(C)nc2n1 (library stock concentration (final ~1000-fold dilution): 2 mM)
[3]; agonist: LPS (TLR4) 0.1 ug/mL
  NF-kB SEAP reporter activity: 1.42
[3]; [6]
  NF-kB SEAP reporter activity: 0.533
[3]; [7]
  NF-kB SEAP reporter activity: 0.218
[3]; [8]
  NF-kB SEAP reporter activity: 0.28

## COc1cc(OC)cc(-c2cc3cnc(N)nc3nc2NC(=O)NC(C)(C)C)c1 (library stock concentration (final ~1000-fold dilution): 10 mM)
[3]; agonist: LPS (TLR4) 0.1 ug/mL
  NF-kB SEAP reporter activity: 5.36
[3]; [6]
  NF-kB SEAP reporter activity: 1.02
[3]; [7]
  NF-kB SEAP reporter activity: 0.578
[3]; [8]
  NF-kB SEAP reporter activity: 0.747
